Sampled rows, rich in hits. Any-hit rate of the full collection: about 1.1%.
GRP78 ERSR act: inducers of ER stress response in human glioma cells; U87-MG GRP78 promoter luciferase reporter, 16 h; Potency, µM, actives largely listed as activators; actives 0.02% (n = 420,000); AID 602332; note: series mostly up to about 76 µM; nearly all actives have a fitted effect of over 35% in size
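Stably transfected U87-MG glioma cells carrying a GRP78-based luciferase sensor; 16 h compound incubation. Luminescence end-point read 10 min after Bright-Glo addition at room temperature.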
Chronic BCR inh: blocks chronic active B-cell receptor signaling; Potency, µM (series often up to 46.1 µM), usual class: inhibitors; ABC-DLBCL IkBa-CBG/CBR reporter, luminescence ratio, 4 h; actives 0.05% (n = 340,000); active = well fitted inhibition curve with a large enough effect in the signal ratio, with a control signal flat, not every such curve was filed as active; inconclusive = small, poorly fitted or top-dose-only effect, or effect the other way, or a change in a side signal; the % refers to the signal ratio
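TMD8 human ABC-DLBCL cells with doxycycline-inducible IκBα–green luciferase fusion and unfused red luciferase, in 0.5% FBS medium; compounds up to 46 uM, 4 h at 37C. Green/red luminescence ratio, filter-overlap corrected, fitted to concentration-response curves.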
Anesthetic bind: candidate novel general anesthetic via apoferritin binding | P02791 | apoferritin/1-aminoanthracene competitive binding, fluorescence | Potency, µM (series often up to 77.5 µM), actives largely listed as inhibitors | actives 0.074% (n = 350,000) | AID 485281; note: nearly all actives have a fitted effect of over 20% in size
Target sequence (P02791 2-175 limits assumed): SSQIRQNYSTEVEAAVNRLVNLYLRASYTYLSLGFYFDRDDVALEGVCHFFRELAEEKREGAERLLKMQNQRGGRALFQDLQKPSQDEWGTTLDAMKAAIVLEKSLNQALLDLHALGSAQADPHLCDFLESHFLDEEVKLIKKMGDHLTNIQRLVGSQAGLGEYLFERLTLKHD
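Apoferritin-based anesthetic binding model; compound displacement of fluorescent 1-AMA measured as endpoint fluorescence after 10 minutes at room temperature, scaled to free-ligand and complex controls.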
ALOX12 inh: inhibitors of human 12S-lipoxygenase ALOX12; P18054; purified 12hLO, xylenol orange hydroperoxide absorbance; Potency, µM (highest dose often 108 µM), actives largely listed as inhibitors; AID 1671190; actives 1.1% (n = 580,000)
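Hydroperoxide product was detected by ferrous iron/xylenol orange as the 573 to 405 nm absorbance ratio. Arachidonic acid at 40 uM (final) was turned over for 30 min at room temperature by 150 nM human 12hLO, pH 7.0 Hepes buffer, after 15 min compound preincubation.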
Numbers stand for hits; i = inactive; ? = inconclusive; nt = no result given; ! = repeats disagree. Unless noted, calls come from the whole dose curve; as a rule, active = well fitted curve in the direction sought with a large enough effect; inconclusive = small, poorly fitted or top-dose-only effect, or another doubt; inactive = no such curve, though single readings can be large; an effect the other way counts as inactive or inconclusive.

SMILES	GRP78 ERSR act	Chronic BCR inh	Anesthetic bind	ALOX12 inh
Nc1nc(-c2ccc3c(c2)CCC(=O)N3)cs1	i	?	i	i
Cc1oc(-c2ccccc2)nc1C(=O)Nc1ccccc1F	nt	nt	nt	i
O=C(O)/C=C/c1ccc(-c2ccc(Br)cc2Cl)o1	nt	nt	nt	7.9µM
CCOc1cc(CNCCc2ccc(S(N)(=O)=O)cc2)ccc1OCc1ccc(Cl)cc1	i	i	?	?
COc1cc(/C=C2/C(=O)NN(c3ccc(Cl)c(Cl)c3)C2=O)cc([N+](=O)[O-])c1O	i	i	?	35µM
NC(=S)N/N=C\c1c(OCc2ccccc2Cl)ccc2ccccc12	i	i	i	22.4µM
O=[N+]([O-])c1cccc(-c2noc([C@@H]3Cc4nc[nH]c4CN3CC3CCCCC3)n2)c1	nt	nt	nt	i
CN1CCN(C(c2ccc(C(F)(F)F)cc2)c2ccc3cccnc3c2O)CC1 (configuration not stated)	i	?	i	17.8µM
O=C(CCC[C@H]1NC[C@@H]2C[C@H]1CN(Cc1ccccc1)C2)N1CCN(C2CCCC2)CC1	nt	nt	nt	i
COC(=O)c1ccccc1NC(=O)c1ccc(COc2ccccc2)o1	i	nt	?	?
CCCCCC(=O)N/N=C/c1cccnc1	nt	nt	nt	i
CCCCOC(=O)COc1ccc2c(=O)c(Oc3ccccc3Br)coc2c1	nt	nt	nt	i
O=C(O)c1cc(O)c2ccccc2c1O	nt	nt	nt	70.8µM
NC(=O)c1ccc(Cn2c(C(=O)c3cc(Cl)c(N)c(Cl)c3)c3ccccc3[n+]2[O-])cc1	i	?	nt	18µM
Cc1ccc(CNC(=O)c2c(C)noc2-c2ccc3c(c2)OCO3)o1	nt	nt	nt	i
CN1CCN(C(=O)c2cc3c(c(-c4cccc(Br)c4)n2)[C@H](CCO)N(S(=O)C(C)(C)C)C3)CC1 (some centres not stated)	i	nt	nt	i
Cc1cc2c(c(=O)n1Cc1ccccn1)C(c1cc3c(cc1Br)OCO3)C(C#N)=C(N)O2 (configuration not stated)	nt	nt	nt	i
COCCNC(=S)N/N=C/c1c2ccccc2cc2ccccc12	i	?	i	40µM
Cc1ccc(C(=O)NCCn2nc(-c3ccc(Cl)cc3)ccc2=O)cc1C	nt	nt	nt	i
CC(/C=N/n1c(-c2ccc(Cl)cc2)n[nH]c1=S)=C\c1ccco1	i	?	i	32µM
COC(=O)COc1ccc2c(C)c(-c3ccc(Cl)cc3)c(=O)oc2c1	nt	nt	nt	i
Cc1c2ccccc2cc(Cc2ccccc2)[n+]1C	i	i	i	5.6µM
N#CC1=C(N)OC2=C(C(=O)CC(c3ccccc3)C2)C1c1ccc(Br)cc1 (configuration not stated)	nt	nt	nt	11µM
CCCCCCNc1nc2c(c(=O)[nH]c(=O)n2C)n1CC(O)COC(C)C (configuration not stated)	nt	nt	nt	i
Cn1cc(C(=O)N2CCN(Cc3cccc4ccccc34)CC2)c(-c2ccc3c(c2)OCCCO3)n1	nt	nt	nt	i
SMILES	GRP78 ERSR act	Chronic BCR inh	Anesthetic bind	ALOX12 inh
Cc1ccccc1NCc1ccccc1O	i	i	18µM	?
Cc1cccc(NC(=O)NCC2CCN(CCc3ccc(F)cc3)CC2)c1C	nt	nt	nt	35.5µM
COc1cc(NC(=O)C2(n3cnnn3)CCCCC2)cc(OC)c1OC	nt	nt	nt	i
CC(C)(C)NC(=O)C(C1CC1)n1c(=O)c(-c2ccccc2)nc2ccccc21 (configuration not stated)	nt	nt	nt	i
Cc1ccc(C(=O)N2CCC3(CC2)NC(=O)N(c2ccc(F)cc2)N3)s1	nt	nt	nt	2µM
COc1ccc(-c2ocnc2C(=O)Nc2cccc(Cl)c2)cc1OC	nt	nt	nt	i
COCCN1CCN(c2nc(-c3cccs3)nc3scc(-c4ccccc4)c23)CC1	nt	nt	nt	i
COc1cccc(CNc2ccc(F)c(Cl)c2)c1	i	i	8.9µM	i
Fc1ccccc1NC(=S)NCCc1ccc(Cl)cc1	i	i	i	40µM
CN1CCN(c2ccc(Cl)cc2NC(=O)c2cc(=O)[nH]c3ccccc23)CC1	i	i	nt	i
O=S(=O)(Cc1ccccc1)NCc1cccc(CNS(=O)(=O)Cc2ccccc2)c1	nt	nt	nt	35µM
Fc1ccccc1NC(=S)NCCc1ccccc1	i	i	i	i
O=C(C1CCN(c2nc(-c3cccs3)nc3ccccc23)CC1)N1CCCCCC1	nt	nt	nt	i
CC(C)c1ccc(N2C(=S)N[C@H]3[C@@H](O)[C@H](O)C[C@@H](C(=O)N(C)Cc4ccccc4)[C@H]32)cc1	nt	nt	nt	i
Fc1ccc(Nc2ccnc(-c3ccc4c(c3)OCO4)n2)cc1	i	nt	nt	17.8µM
c1coc(-c2cc3nc(NC4CCCCC4)ccn3n2)c1	i	nt	nt	45µM
Cc1ccc(Nc2nnc(SCC(=O)c3ccc(O)cc3O)s2)cc1	i	i	i	45µM
CCN(CC(=O)Nc1c(F)cccc1F)C(=O)c1nn(Cc2ccccc2)c(=O)c2ccccc12	nt	nt	nt	i
Cc1cc2nc(CSc3ccc(NC(=O)c4ccccc4C(F)(F)F)cc3)cc(=O)n2o1	nt	nt	nt	i
O=C(NCc1ccco1)c1cc([N+](=O)[O-])ccc1N1CCCCC1	i	i	?	i
O=C(CN(CCc1ccccc1)S(=O)(=O)c1ccc(Br)cc1)NCc1ccc(Cl)cc1	i	nt	i	4.5µM
Cc1nc2[nH]c(=S)[nH]c(=O)c2nc1C	i	nt	nt	?
O=C(O)/C(=C\c1ccc(Cl)c([N+](=O)[O-])c1)c1ccc(S(=O)(=O)N2CCCC2)s1	i	i	nt	17.8µM
C(=N\N=C(c1ccccc1)c1ccccc1)/c1ccncc1	nt	nt	nt	i
COc1ccc2oc(=O)c(C(=O)N3CCCCC3C)cc2c1 (configuration not stated)	nt	nt	nt	i
SMILES	GRP78 ERSR act	Chronic BCR inh	Anesthetic bind	ALOX12 inh
COc1ccc(NC(=S)N(Cc2ccc(Cl)cc2)Cc2ccc(C(=O)O)cc2)cc1Cl	i	i	i	?
Cc1cc(C)cc(NC(=O)C(c2ccccc2)N2CCN(C(=O)C3CC3)CC2)c1 (configuration not stated)	nt	nt	nt	i
COc1ccc(C2CC(c3ccccc3)=NN2C(=O)CSc2nnc(-c3ccccc3)o2)cc1 (configuration not stated)	nt	nt	nt	i
O=C(O)Cn1ccc2cc(OCCc3cccc(-c4cccc(F)c4)c3)cnc21	nt	nt	nt	50.1µM
Cc1oc(-c2ccccc2)nc1C(=O)NCc1ccccc1	nt	nt	nt	17.8µM
Cc1c(O)nc(SC2CC(=O)N(c3cc(Cl)cc(Cl)c3)C2=O)[nH]c1=O (configuration not stated)	i	nt	nt	5.6µM
Cc1nc(-c2cccs2)c(CC(=O)N2CCc3ccccc3C2)s1	nt	nt	nt	8.9µM
Cc1ccc(-c2nc(N3CCN(C)CC3)c3ccccc3n2)cc1	i	?	i	i
O=C(C1CN(C(=O)c2nn(-c3ccccc3)c(=O)c3ccccc23)c2ccccc2O1)N1CCCCC1 (configuration not stated)	nt	nt	nt	i
Cc1cc(/C=N/NC(N)=S)c(C)n1-c1ccc(Cl)cc1	i	?	i	?
CCOC(=O)Nc1ccc(NS(=O)(=O)c2ccc(F)cc2C)cc1	nt	nt	nt	25.1µM

Screens as filed in PubChem.
